Experimental data from PubChem BioAssay (Tox21).
Records with an inconclusive call do not appear. A call without a number means that no potency is given here. Calls of active or inactive are those of the source. Unless noted, calls come from the whole dose curve.

Key:
[1] = Nuclear factor erythroid 2-related factor 2/antioxidant responsive element (Nrf2/ARE) small molecule agonists: qHTS cell viability counter screen in human keratinocytes (AID 1919968; active = well fitted curve in the direction sought with a large enough effect in the repeat runs; an effect the other way counts as inactive or inconclusive; note: nearly all actives have a fitted effect of over 55% in size)
Outline: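 Parallel cytotoxicity read: KeratinoSens HaCaT cells, compound treatment 23 h, viability by CellTiter-Fluor fluorescence 1 h post-reagent.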

[2] = Nuclear factor erythroid 2-related factor 2/antioxidant responsive element (Nrf2/ARE) small molecule agonists: luciferase reporter gene qHTS assay in human keratinocytes (AID 1919969); note: nearly all actives have a fitted effect of over 35% in size
[3] = target: Gonadotropin-releasing hormone receptor (Homo sapiens) (UniProt P30968); experiment: Human gonadotropin-releasing hormone receptor (GnRHR) small molecule agonists, calcium flux assay in GnRHR-HEK293 cells (AID 1920063); note: nearly all actives have a fitted effect of over 35% in size
Outline: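 Calcium flux, agonist mode, human GnRHR stably integrated in HEK293; dye 1 h at 37 C before compound; Ex/Em=480/540 kinetic read, 3 min; 15 concentrations, triplicate.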

[4] = target: KiSS-1 receptor (Homo sapiens) (UniProt Q969F8); experiment: Human kisspeptin (KISS1R) small molecule agonists, calcium flux assay in KISS1R-HEK293 cells (AID 1920064; active = well fitted curve in the direction sought with a large enough effect in the repeat runs; an effect the other way counts as inactive or inconclusive)
Outline: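 Triplicate 15-concentration series were applied to dye-loaded human KISS1R HEK293 cells, and agonist-evoked calcium fluorescence was captured for 3 min.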

[5] = G protein-coupled receptor (GPCR) small molecule agonists, calcium flux assay: HEK293 wild type cell line counter screen (AID 1920065)
Outline: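 Non-specific calcium responders were flagged by adding DMSO-dissolved compounds to dye-loaded cells and reading 480/540 nm fluorescence each second for 3 min; ATP served as positive control.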

[6] = p53 small molecule agonists, cell-based qHTS assay with human liver microsomes (AID 1963577)
Outline: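 Fluorescence of the beta-lactamase reporter in p53RE-bla cells, detected with LiveBLAzer substrate (2 h, room temperature, dark), served as the read-out after 16 h compound exposure at 37 C with human liver microsomes and NADPH, each 0.5 mg/mL final.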

[7] = p53 small molecule agonists, cell-based qHTS assay with rat liver microsomes (AID 1963578)
Outline: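 Cells carrying a p53 response element–beta-lactamase reporter were plated and rested 5 h, then dosed with compound in DMSO plus rat liver microsomes and NADPH, each at 0.5 mg/mL final. After 16 h at 37 C, LiveBLAzer substrate was added for 2 h.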

[8] = p53 small molecule agonists, cell-based qHTS assay with human liver microsomes: qHTS cell viability counter screen (AID 1963579); note: nearly all actives have a fitted effect of over 45% in size
Outline: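 Cytotoxicity counter screen: p53RE-bla, 4,000 cells/well; 5 h settle, 37 C/5% CO2; cpd + HLM 0.5 mg/mL + NADPH 0.5 mg/mL (final); 16 h, 37 C; CellTiter-Glo, 30 min RT, luminescence.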

[9] = p53 small molecule agonists, cell-based qHTS assay with rat liver microsomes: qHTS cell viability counter screen (AID 1963580); note: nearly all actives have a fitted effect of over 45% in size
Outline: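 Cytotoxicity counter screen: intracellular ATP measured by CellTiter-Glo luminescence in the same wells as the beta-lactamase reporter read, on HCT-116 p53RE-bla cells exposed 16 h at 37 C to compounds with rat liver microsomes and NADPH, each 0.5 mg/mL final.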

[10] = p53 small molecule agonists, cell-based qHTS assay: qHTS cell viability counter screen (AID 1963581); note: nearly all actives have a fitted effect of over 45% in size
Outline: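 Multiplexed with the reporter read, a CellTiter-Glo step (30 min, room temperature) gauges ATP-based viability of HCT-116 p53RE-bla cells after 16 h compound incubation at 37 C.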

[11] = p53 small molecule agonists, cell-based qHTS assay (AID 1963582; active = well fitted activation curve with a large enough effect in the signal ratio in the repeat runs, not every such curve was filed as active; the % refers to the signal ratio)
Outline: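 Beta-lactamase reporter cells (p53RE-bla) treated with compounds for 16 h at 37 C; FRET substrate, 2 h, room temperature; fluorescence intensity.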

[12] = target: 5-hydroxytryptamine receptor 2A (Homo sapiens) (UniProt P28223); experiment: 5-hydroxytryptamine receptor 2A (HTR2A) small molecule antagonists, cell-based qHTS assay (AID 1963586); note: nearly all actives have a fitted effect of over 45% in size
Outline: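 CHO cells stably expressing human HTR2A were plated for 18 h at 37 C, then loaded with calcium dye for 1 h. Compounds were preincubated 5 min at room temperature before DOI (4 nM solution) was added. Kinetic fluorescence was read for 3 min.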

[13] = target: 5-hydroxytryptamine receptor 2A (Homo sapiens) (UniProt P28223); experiment: 5-hydroxytryptamine receptor 2A (HTR2A) small molecule agonists, cell-based qHTS assay (AID 1963587); note: nearly all actives have a fitted effect of over 30% in size
Outline: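 CHO cells stably expressing human HTR2A, plated 18 h, loaded with calcium dye 1 h at 37 C. Agonist mode: compounds added and intracellular calcium fluorescence recorded kinetically for 2 min at 1 sec intervals.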

[14] = target: Muscarinic acetylcholine receptor M1 (Homo sapiens) (UniProt P11229); experiment: Cholinergic receptor muscarinic 1 (CHRM1) small molecule antagonists, cell-based qHTS assay (AID 1963588); note: nearly all actives have a fitted effect of over 40% in size
Outline: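 Compounds were tested at 15 concentrations in three independent runs. Dye-loaded CHRM1-CHO cells were exposed 5 min at room temperature before stimulation by acetylcholine added at 50nM. Intracellular calcium was read kinetically on FDSS for 3 min.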

[15] = target: Muscarinic acetylcholine receptor M1 (Homo sapiens) (UniProt P11229); experiment: Cholinergic receptor muscarinic 1 (CHRM1) small molecule agonists, cell-based qHTS assay (AID 1963589); note: nearly all actives have a fitted effect of over 35% in size
Outline: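 qHTS, 15-point titration, 3 independent runs: compounds pin-transferred onto dye-loaded CHRM1-CHO cells (human M1), calcium fluorescence followed every second to detect agonism.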

[16] = cAMP Responsive Elements (CRE) small molecule agonists, cell-based qHTS assay (AID 1963590)
Outline: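 Quantitative HTS for CRE agonists: HEK 293T CRE-bla cells, overnight plating, 3 h compound incubation at 37 C/5% CO2, then 2 h room-temperature LiveBLAzer B/G FRET substrate loading.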

[17] = cAMP Responsive Elements (CRE) small molecule antagonists, cell-based qHTS assay (AID 1963591; active = well fitted inhibition curve with a large enough effect in the signal ratio in the repeat runs, not every such curve was filed as active; the % refers to the signal ratio; note: potency is the fitted concentration of half-maximal effect)
Outline: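 Fluorescence intensity from cleaved LiveBLAzer B/G substrate (2 h, room temperature) quantified CRE-bla activity in HEK 293T cells exposed 3 h to compound with 0.25 uM final NKH477.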

[18] = target: Beta-2 adrenergic receptor (Homo sapiens) (UniProt P07550); experiment: Adrenergic beta2 receptor (ADRB2) small molecule antagonists, cell-based qHTS assay (AID 1963592); note: series mostly up to about 92 µM; nearly all actives have a fitted effect of over 50% in size
Outline: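 Assay format: CHO-ADRB2 cells, 18-20hr seeding at 37C/5% CO2, then compound plus 1nM isoproterenol agonist mix for 0.5hr RT. Homogeneous time-resolved fluorescence cAMP detection after 1hr, expressed as 665/615 nm ratio.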

[19] = target: Beta-2 adrenergic receptor (Homo sapiens) (UniProt P07550); experiment: Adrenergic beta2 receptor (ADRB2) small molecule agonists, cell-based qHTS assay (AID 1963593);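 note: CHO cells stably overexpressing human ADRB2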
Outline: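 CHO cells stably over-expressing ADRB2 were plated overnight at 37C, then dosed with compounds plus a stimulation mix containing 100uM IBMX and 25uM Ro-20-1724 for 0.5hr at room temperature. cAMP was measured by HTRF competition, 1hr.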

[20] = target: D(2) dopamine receptor (Homo sapiens) (UniProt P14416); experiment: Dopamine D2 receptor (DRD2) small molecule agonists, cell-based qHTS assay (AID 1963594); note: nearly all actives have a fitted effect of over 35% in size
Outline: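 HEK293 cells stably expressing human DRD2, pre-treated with PDE inhibitor Ro20-1724 (0.1 mM final) and compound 10 min at room temperature, then stimulated with NKH477 (200nM […]) for 30 min. cAMP read by HTRF (665/620 nm).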

Sequence of Muscarinic acetylcholine receptor M1 (Homo sapiens) (P11229 whole entry, looked up): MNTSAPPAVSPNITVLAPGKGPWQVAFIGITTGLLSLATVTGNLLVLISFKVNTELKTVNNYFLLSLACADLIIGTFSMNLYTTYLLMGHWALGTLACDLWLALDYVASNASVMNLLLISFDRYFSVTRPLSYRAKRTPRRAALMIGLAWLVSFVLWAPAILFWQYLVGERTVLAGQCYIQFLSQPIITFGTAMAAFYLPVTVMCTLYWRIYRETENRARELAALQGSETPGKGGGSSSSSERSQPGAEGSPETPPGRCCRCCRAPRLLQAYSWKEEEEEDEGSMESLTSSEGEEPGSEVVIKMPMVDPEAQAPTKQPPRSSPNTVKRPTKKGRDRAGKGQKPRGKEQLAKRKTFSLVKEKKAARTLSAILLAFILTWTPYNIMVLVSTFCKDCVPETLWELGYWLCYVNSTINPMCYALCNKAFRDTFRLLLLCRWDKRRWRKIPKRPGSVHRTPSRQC
Sequence of D(2) dopamine receptor (Homo sapiens) (P14416 whole entry, looked up): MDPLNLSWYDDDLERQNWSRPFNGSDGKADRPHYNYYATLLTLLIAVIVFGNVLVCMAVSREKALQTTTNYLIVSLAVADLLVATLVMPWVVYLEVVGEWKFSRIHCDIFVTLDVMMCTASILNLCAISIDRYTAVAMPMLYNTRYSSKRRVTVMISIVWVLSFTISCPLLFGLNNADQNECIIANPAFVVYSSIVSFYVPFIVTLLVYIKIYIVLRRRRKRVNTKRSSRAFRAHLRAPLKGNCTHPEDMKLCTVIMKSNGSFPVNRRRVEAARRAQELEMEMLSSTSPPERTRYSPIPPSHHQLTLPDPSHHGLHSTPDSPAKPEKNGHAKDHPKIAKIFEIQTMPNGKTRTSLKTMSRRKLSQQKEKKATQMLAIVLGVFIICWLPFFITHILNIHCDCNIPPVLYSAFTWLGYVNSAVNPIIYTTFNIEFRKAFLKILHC
Sequence of 5-hydroxytryptamine receptor 2A (Homo sapiens) (P28223 whole entry, looked up): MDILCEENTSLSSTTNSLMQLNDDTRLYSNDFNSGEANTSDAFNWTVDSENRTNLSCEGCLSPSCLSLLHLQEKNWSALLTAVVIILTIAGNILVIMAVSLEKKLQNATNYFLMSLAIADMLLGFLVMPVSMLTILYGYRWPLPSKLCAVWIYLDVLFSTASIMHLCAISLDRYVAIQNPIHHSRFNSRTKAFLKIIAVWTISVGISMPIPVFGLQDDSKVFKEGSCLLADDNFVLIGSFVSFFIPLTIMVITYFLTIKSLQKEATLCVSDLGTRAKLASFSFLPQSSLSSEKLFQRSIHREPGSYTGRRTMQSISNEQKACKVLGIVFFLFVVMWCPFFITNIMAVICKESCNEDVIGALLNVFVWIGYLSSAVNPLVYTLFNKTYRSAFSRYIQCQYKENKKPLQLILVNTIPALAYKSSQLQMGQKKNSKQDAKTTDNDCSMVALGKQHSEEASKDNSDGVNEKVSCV
Sequence of Gonadotropin-releasing hormone receptor (Homo sapiens) (P30968 whole entry, looked up): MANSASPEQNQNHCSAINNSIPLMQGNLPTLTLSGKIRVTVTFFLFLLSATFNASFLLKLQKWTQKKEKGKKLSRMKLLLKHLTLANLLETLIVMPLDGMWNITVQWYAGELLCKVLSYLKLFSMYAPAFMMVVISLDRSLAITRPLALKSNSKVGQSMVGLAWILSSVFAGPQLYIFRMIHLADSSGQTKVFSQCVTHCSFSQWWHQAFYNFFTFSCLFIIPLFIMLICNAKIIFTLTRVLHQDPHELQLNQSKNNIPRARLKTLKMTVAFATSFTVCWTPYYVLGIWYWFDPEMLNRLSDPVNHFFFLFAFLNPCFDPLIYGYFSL
Sequence of KiSS-1 receptor (Homo sapiens) (Q969F8 whole entry, looked up): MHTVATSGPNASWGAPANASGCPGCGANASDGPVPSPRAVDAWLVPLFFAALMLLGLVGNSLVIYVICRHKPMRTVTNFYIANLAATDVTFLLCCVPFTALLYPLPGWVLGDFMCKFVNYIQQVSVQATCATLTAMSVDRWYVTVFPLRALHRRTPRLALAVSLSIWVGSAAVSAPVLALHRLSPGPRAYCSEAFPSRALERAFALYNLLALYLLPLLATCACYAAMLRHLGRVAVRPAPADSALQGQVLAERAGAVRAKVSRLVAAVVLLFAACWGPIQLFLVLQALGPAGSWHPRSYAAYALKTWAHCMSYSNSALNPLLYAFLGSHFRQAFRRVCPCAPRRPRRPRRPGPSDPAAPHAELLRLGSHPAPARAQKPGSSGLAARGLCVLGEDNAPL
Sequence of Beta-2 adrenergic receptor (Homo sapiens) (P07550 whole entry, looked up): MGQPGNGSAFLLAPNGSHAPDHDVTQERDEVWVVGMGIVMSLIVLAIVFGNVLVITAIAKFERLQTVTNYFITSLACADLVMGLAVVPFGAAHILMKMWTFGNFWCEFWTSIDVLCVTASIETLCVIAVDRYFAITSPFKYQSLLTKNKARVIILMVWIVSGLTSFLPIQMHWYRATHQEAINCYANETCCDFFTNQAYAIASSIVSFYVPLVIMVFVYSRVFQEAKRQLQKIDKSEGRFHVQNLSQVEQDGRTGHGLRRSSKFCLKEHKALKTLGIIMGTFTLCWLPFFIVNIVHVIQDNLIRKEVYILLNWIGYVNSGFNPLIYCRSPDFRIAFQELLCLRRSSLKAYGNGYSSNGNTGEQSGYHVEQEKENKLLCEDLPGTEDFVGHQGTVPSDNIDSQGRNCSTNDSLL

Row | SMILES | Potency [1] | Potency [2] | Potency [3] | Potency [4] | Potency [5] | Potency [6] | Potency [7] | Potency [8] | Potency [9] | Potency [10] | Potency [11] | Potency [12] | Potency [13] | Potency [14] | Potency [15] | Potency [16] | Potency [17] | Potency [18] | Potency [19] | Potency [20]
1 | CC(C)CCO | inactive | inactive | inactive | inactive | inactive | inactive | inactive | inactive | inactive | inactive | inactive | inactive | inactive | inactive | inactive | inactive | inactive | inactive | inactive | inactive
2 | CC(CCO)CCc1ccccc1 (stereo not given) | inactive | inactive | inactive | inactive | inactive | inactive | inactive | inactive | inactive | inactive | inactive | inactive | inactive | inactive | inactive | inactive | inactive | inactive | inactive | inactive
3 | CCCCCC(=O)CC | inactive | inactive | inactive | inactive | inactive | inactive | inactive | inactive | inactive | inactive | inactive | inactive | inactive | inactive | inactive | inactive | inactive | inactive | inactive | inactive
4 | CC(C)(C)C(=O)OCOC(=O)C1N2C(=O)CC2S(=O)(=O)C1(C)C (stereo not given) | inactive | inactive | inactive | inactive | inactive | inactive | inactive | inactive | inactive | inactive | inactive | inactive | inactive | inactive | inactive | inactive | 11.9 nM (active) | inactive | inactive | inactive
5 | COc1cc(C(=S)N2CCOCC2)ccc1O | inactive | inactive | inactive | inactive | inactive | inactive | inactive | inactive | inactive | inactive | inactive | inactive | inactive | inactive | inactive | inactive | inactive | inactive | inactive | inactive
6 | Cc1cccc(S(=O)(=O)O)c1C | inactive | inactive | inactive | inactive | inactive | inactive | inactive | inactive | inactive | inactive | inactive | inactive | inactive | inactive | inactive | inactive | inactive | inactive | inactive | inactive
7 | Cc1ccccc1OCC1CO1 (stereo not given) | inactive | inactive | inactive | inactive | inactive | inactive | inactive | inactive | inactive | inactive | inactive | inactive | inactive | inactive | inactive | inactive | inactive | inactive | inactive | inactive
8 | CC(C)(C)OCC1CO1 (stereo not given) | inactive | inactive | inactive | inactive | inactive | inactive | inactive | inactive | inactive | inactive | inactive | inactive | inactive | inactive | inactive | inactive | inactive | inactive | inactive | inactive
9 | CC(=O)c1ccc2ccccc2c1 | inactive | inactive | inactive | inactive | inactive | inactive | inactive | inactive | inactive | inactive | inactive | inactive | inactive | inactive | inactive | inactive | inactive | inactive | inactive | inactive
10 | CCCC(=O)OCc1ccccc1 | inactive | inactive | inactive | inactive | inactive | inactive | inactive | inactive | inactive | inactive | inactive | inactive | inactive | inactive | inactive | inactive | inactive | inactive | inactive | inactive
11 | CC(C)CCCC(C)CCO (stereo not given) | inactive | inactive | inactive | inactive | inactive | inactive | inactive | inactive | inactive | inactive | inactive | inactive | inactive | inactive | inactive | inactive | inactive | inactive | inactive | inactive
12 | CCCCOC(O)CC (stereo not given) | inactive | inactive | inactive | inactive | inactive | inactive | inactive | inactive | inactive | inactive | inactive | inactive | inactive | inactive | inactive | inactive | inactive | inactive | inactive | inactive
13 | CC(=O)/C=C/C1C(C)=CCC(C)C1(C)C (stereo not given) | inactive | inactive | inactive | inactive | inactive | inactive | inactive | inactive | inactive | inactive | inactive | inactive | inactive | inactive | inactive | inactive | inactive | inactive | inactive | inactive
14 | O=C1OC(=O)C2CC=CCC12 (stereo not given) | inactive | inactive | inactive | inactive | inactive | inactive | inactive | inactive | inactive | inactive | inactive | inactive | inactive | inactive | inactive | inactive | inactive | inactive | inactive | inactive
